Rab9 prom act: activators of Rab9 promoter; Huh7 Rab9 promoter-luciferase reporter, luminescence, 24 h; Potency, µM (series often up to 9.22 µM), inactives show at the highest dose activation, negative = inhibition, actives largely listed as activators; 2.8% of 320,000 active; further: % of control where 0% means no effect; nearly all actives have a fitted effect of over 60% in size
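Stable Rab9-luc Huh7, 1500 cells/well, 2 h settle; cmpd in DMSO, 24 h, 37 °C/5% CO2; luciferase reagent 10 min RT; luminescence.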
ELG1 DNA repair: blocks ELG1-dependent DNA repair in HEK293T cells; Potency, µM (titrated, usually from 46.1 µM), for inactives: at the highest dose activity change, negative = inhibition, hits mostly inhibitors; HEK293T ELG1-luciferase reporter, luminescence, 16 h; DNA damage induced by 5-fluorouridine; 2.3% of 330,000 active; AID 504467; further: on the % scale 0 is the no-effect control and ±100 the full control effect; nearly all actives have a fitted effect of over 55% in size
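DMSO vehicle served as the neutral condition. Each well held 2,000 cells given 5-fluorouridine plus compound; after 16 hr at 37 °C/5% CO2, ONE-Glo was added and luciferase measured 30 min later.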
ELG1 genotox: induces genotoxicity in HEK293T cells with luciferase-tagged ELG1 | HEK293T ELG1-luciferase reporter, luminescence, 16 h | Potency, µM (highest dose often 46 µM), without a hit: top-dose activity change, positive = activation, most hits filed as activators | 1.3% of 330,000 active; further: % of control where 0% means no effect; nearly all actives have a fitted effect of over 60% in size
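Reporter readout depends on ELG1 protein level, which increases with genetic stress. After 16 hr compound exposure at 37 °C, luciferase activity was quantified using ONE-Glo.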
FLuc counter: inhibits or activates purified firefly luciferase, miR-21 counter-screen | P08659 | 6.9% of 360,000 active | purified FLuc, Km substrates, luminescence inhibition | AID 588342 | Potency, µM (highest dose often 57.5 µM), for the others: at the top dose activity change, negative = inhibition, usual class: inhibitors;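 further: plate controls were vehicle for no effect and reference inhibitor for full effect; nearly all actives have a fitted effect of over 55% in size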
Target sequence (P08659 whole entry, looked up): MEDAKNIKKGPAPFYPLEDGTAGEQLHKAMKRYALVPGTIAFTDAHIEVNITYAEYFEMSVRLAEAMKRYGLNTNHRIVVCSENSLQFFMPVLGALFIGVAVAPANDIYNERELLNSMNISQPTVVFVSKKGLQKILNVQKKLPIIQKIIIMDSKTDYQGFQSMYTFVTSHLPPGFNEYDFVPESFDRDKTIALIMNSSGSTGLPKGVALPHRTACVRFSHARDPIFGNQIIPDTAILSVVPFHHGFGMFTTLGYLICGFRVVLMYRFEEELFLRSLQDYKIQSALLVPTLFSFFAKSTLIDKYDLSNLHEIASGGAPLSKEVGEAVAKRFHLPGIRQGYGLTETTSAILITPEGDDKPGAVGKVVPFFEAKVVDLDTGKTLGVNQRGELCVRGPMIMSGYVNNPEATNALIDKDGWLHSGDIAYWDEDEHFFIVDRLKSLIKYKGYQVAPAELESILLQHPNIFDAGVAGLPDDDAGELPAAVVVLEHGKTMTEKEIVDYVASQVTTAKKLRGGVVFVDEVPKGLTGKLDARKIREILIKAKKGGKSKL
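Purified P. pyralis luciferase (10nM final) with 10uM D-luciferin and 10uM ATP (Km levels) in 50mM Tris acetate pH 7.5, 10mM Mg acetate, 0.01% Tween-20, 0.05% BSA; qHTS 6-point titration, ~60 µM downward; luminescence read.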
SMN2 splice up: enhancers of SMN2 splice variant expression; 2.8% of 210,000 active; Potency, µM (series often up to 46.1 µM), inactives show top-dose activity change, positive = activation, hits mostly activators; HEK293 SMN2-luciferase splicing reporter, luminescence, 30-36 h; AID 1458; further: % of control where 0% means no effect; nearly all actives have a fitted effect of over 55% in size
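HEK293 cells carry an SMN2 […]–luciferase reporter in which exon 7 inclusion puts luciferase in frame. Cells were plated 10-12 h before compound addition, then incubated 30-36 h at 37C. ONE-Glo luminescence was read; sodium butyrate at 4.5 mM final served as control.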
NPC1 prom act: NPC1 promoter activation; Huh7 NPC1 promoter luciferase reporter, 24 h; Potency, µM (highest dose often 9.22 µM), for the others: at the top dose activation, actives largely listed as activators; 2.4% of 320,000 active; AID 485313; further: % of control where 0% means no effect; nearly all actives have a fitted effect of over 60% in size
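Stably transfected Huh7 (NPC1 promoter→luciferase), 1500 cells/well in Opti-MEM + 10% FBS, 2 h settle, then compound 24 h at 37 °C. Luminescence after 10 min with Amplite reagent.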
* = called active by the depositor; ! = not confirmed by another sample; [ ] = another dose, or the depositor's remark. Sampled rows, rich in hits. Any-hit rate of the full collection: about 9.4%. The call rests on the fitted dose curve; in most records, active means well fitted curve in the direction sought with a large enough effect; inconclusive means small, poorly fitted or top-dose-only effect, or another doubt; inactive means no such curve, though single readings can be large; an effect the other way counts as inactive or inconclusive. Potency means the concentration at half of the fitted maximal effect.

CC(=O)c1cccc(NC(=O)NNC(=O)c2ccc(Cl)cc2Cl)c1 was read as Rab9 prom act -6%, ELG1 DNA repair inconclusive, ELG1 genotox -10%, FLuc counter -6% and NPC1 prom act -5%.
`O=C(N/N=C/c1ccccc1)c1cc(-c2ccc3c(c2)OCO3)n[nH]1` gave Rab9 prom act -2%, ELG1 DNA repair -4%, ELG1 genotox 2%, FLuc counter -5%, SMN2 splice up 15% and NPC1 prom act -5%.
Screening CCOc1ccccc1CNC(=O)c1nn(C)c2c1CS(=O)(=O)c1ccccc1-2 returned Rab9 prom act -2%, ELG1 DNA repair 16µM*, ELG1 genotox -9%, FLuc counter -1% and NPC1 prom act 4%.
Cc1ccc(C(=O)NCCc2ccc(S(N)(=O)=O)cc2)cc1-n1cnc2cccnc21 was read as FLuc counter 0%.
Screening Nc1nc2ccccc2[nH]1 returned Rab9 prom act 3%, ELG1 DNA repair 1%, ELG1 genotox -2%, FLuc counter 0%, SMN2 splice up -6% and NPC1 prom act -1%.
`Cc1ccc(NC(=O)n2ncc3c(C)cccc32)c(C)c1` gave Rab9 prom act 0.32µM*, ELG1 DNA repair inconclusive, ELG1 genotox inconclusive, FLuc counter 2.4µM*! and NPC1 prom act 0.4µM*.
Cc1ccc(NC2=C(CC(=O)O)C(c3ccc(F)cc3)N(c3ccc(C)cc3)C2=O)cc1 (configuration not stated) was read as FLuc counter inconclusive and SMN2 splice up 23%.
Screening CCn1ccc2c(OCC(=O)Nc3ccc(OC)cc3OC)cccc2c1=O returned FLuc counter -5%.
Cc1ccc2[nH]c(-c3ccccc3)cc(=O)c2c1 was read as Rab9 prom act inconclusive, ELG1 DNA repair inconclusive, ELG1 genotox inconclusive, FLuc counter 1.7µM*, SMN2 splice up 11µM* and NPC1 prom act inconclusive.
Screening COc1ccccc1CCNC(=O)CCCn1c(=O)c2cccn2c2cccnc21 returned FLuc counter 5% and SMN2 splice up 15%.
For O=C(N/N=C/c1ccoc1)c1ccccc1Br the results were Rab9 prom act 9%, ELG1 DNA repair 2%, ELG1 genotox 8%, FLuc counter -5% and NPC1 prom act -5%.
Screening Cc1occc1C(=O)Nc1cccc([N+](=O)[O-])c1 returned Rab9 prom act 0%, ELG1 DNA repair 11%, ELG1 genotox -3%, FLuc counter 1%, SMN2 splice up 7% and NPC1 prom act 0%.
COC(=O)CCC(=O)c1oc2ccccc2c1NC(=O)CCCN1C(=O)c2ccccc2C1=O was read as Rab9 prom act 4%, ELG1 DNA repair -6%, ELG1 genotox -1%, FLuc counter -4%, SMN2 splice up -19% and NPC1 prom act 6%.
`Cc1ccc2nc(-c3ccccc3)cc(C(=O)N3CCN(c4ccccc4O)CC3)c2c1` gave Rab9 prom act 4%, ELG1 DNA repair inconclusive, ELG1 genotox -28%, FLuc counter 13µM* and NPC1 prom act 14%.
`Cc1cc(C(F)(F)F)n2ncc(-c3ccc(F)cc3)c2n1` gave Rab9 prom act -6%, ELG1 DNA repair 0%, ELG1 genotox 3%, FLuc counter 0%, SMN2 splice up -20% and NPC1 prom act -2%.
CCOc1nc(-c2ccccc2)ccc1-c1noc(-c2ccc(C)cc2)n1 was read as FLuc counter -17% and SMN2 splice up -18%.
O=C(CCCOc1ccccc1)N1CCN(c2ccccc2)CC1 was read as Rab9 prom act 2.8µM*, ELG1 DNA repair inconclusive, ELG1 genotox 9.2µM*, FLuc counter 9.5µM*, SMN2 splice up inconclusive and NPC1 prom act 3.5µM*.
`CC(C)CNC(=S)N1CCN(c2nc(-c3ccc(Cl)cc3)cs2)CC1` gave Rab9 prom act -1%, ELG1 DNA repair inconclusive, ELG1 genotox -7%, FLuc counter -3% and NPC1 prom act -9%.
For CCCOc1ccc(-c2nnc(N)s2)cc1 the results were Rab9 prom act inconclusive, ELG1 DNA repair inconclusive, ELG1 genotox 18µM*, FLuc counter 7.6µM*, SMN2 splice up inconclusive and NPC1 prom act inconclusive.
COCCNc1nc2sc3c(c2c(=O)n1Cc1ccco1)CCCCC3 was read as Rab9 prom act 2µM*, ELG1 DNA repair inconclusive, ELG1 genotox inconclusive, FLuc counter inconclusive, SMN2 splice up 32µM* and NPC1 prom act inconclusive.
O=C(CN1CCN(c2ccc(O)cc2)CC1)Nc1ccc(SC(F)F)cc1 was read as Rab9 prom act -20%, ELG1 DNA repair 9.2µM*, ELG1 genotox 15%, FLuc counter 2%, SMN2 splice up -6%[1.84 µM] and NPC1 prom act -18%.
CCCC(=O)Nc1nnc(-c2ccc3c(c2)OCO3)s1 was read as Rab9 prom act inconclusive, ELG1 DNA repair -19%, ELG1 genotox inconclusive, FLuc counter -14% and NPC1 prom act 22%.
For CCc1ccc(CNC(=O)CCn2c(=O)c3cccn3c3ccc(F)cc32)cc1 the results were FLuc counter 1%.
Screening O=Cc1cccc(OC(=O)c2ccc(Cl)cc2Cl)c1 returned Rab9 prom act inconclusive, ELG1 DNA repair inconclusive, ELG1 genotox 12µM*, FLuc counter 17µM*, SMN2 splice up inconclusive and NPC1 prom act inconclusive.
For COCCCNC(=O)CN1C(=O)COc2ccc(S(=O)(=O)N3CCCC3)cc21 the results were FLuc counter -5% and SMN2 splice up -11%.
Screening O=C(COc1ccc(Cl)cc1)NCCc1csc(-c2ccc(C(F)(F)F)cc2)n1 returned FLuc counter 4%.
Cc1nc2ccc(-c3ccccc3)cc2o1 was read as Rab9 prom act 15%, ELG1 DNA repair inconclusive, ELG1 genotox 8%, FLuc counter 17µM*, SMN2 splice up -6% and NPC1 prom act 14%.
For Cc1ccc(NC(=O)c2ccc(=O)n(Cc3ccccc3C)c2)c(C)c1 the results were FLuc counter -5%.
Screening COc1cccc(CN2CCN(C(=O)c3cccc4ccccc34)CC2)c1OC returned Rab9 prom act -4%, ELG1 DNA repair inconclusive, ELG1 genotox -14%, FLuc counter 1%, SMN2 splice up 2% and NPC1 prom act -2%.
CCc1oc2ccccc2c1C(=O)c1cc(Br)c(O)c(Br)c1 was read as Rab9 prom act -5%, ELG1 DNA repair -7%, ELG1 genotox 0%, FLuc counter 15µM*!, SMN2 splice up -9% and NPC1 prom act -1%.
`Cc1ccc(/C(N)=N/OC(=O)/C=C/c2ccccc2)cc1` gave Rab9 prom act 12%, ELG1 DNA repair inconclusive, ELG1 genotox 13%, FLuc counter 24µM*, SMN2 splice up -6% and NPC1 prom act 0%.

Screening data as filed in PubChem.
